SMILES strings stand for the structures. Among all 310,000 compounds or so, about 14,000 (4.5%) showed an effect of 50% or more. The effect is printed as a negative number. Only a selection was taken, and strong results are over-represented in it overall.
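Further: peak tail current of the secondary pulse compared with the same well before compound.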

The target of the test is human ether-à-go-go-related gene (hERG) potassium channel (human, UniProt Q12809). Kind of test: primary screen, population patch clamp on CHO cells stably expressing hERG; higher = less effect of the substance.
Sequence of human ether-à-go-go-related gene (hERG) potassium channel (Q12809 whole entry, looked up): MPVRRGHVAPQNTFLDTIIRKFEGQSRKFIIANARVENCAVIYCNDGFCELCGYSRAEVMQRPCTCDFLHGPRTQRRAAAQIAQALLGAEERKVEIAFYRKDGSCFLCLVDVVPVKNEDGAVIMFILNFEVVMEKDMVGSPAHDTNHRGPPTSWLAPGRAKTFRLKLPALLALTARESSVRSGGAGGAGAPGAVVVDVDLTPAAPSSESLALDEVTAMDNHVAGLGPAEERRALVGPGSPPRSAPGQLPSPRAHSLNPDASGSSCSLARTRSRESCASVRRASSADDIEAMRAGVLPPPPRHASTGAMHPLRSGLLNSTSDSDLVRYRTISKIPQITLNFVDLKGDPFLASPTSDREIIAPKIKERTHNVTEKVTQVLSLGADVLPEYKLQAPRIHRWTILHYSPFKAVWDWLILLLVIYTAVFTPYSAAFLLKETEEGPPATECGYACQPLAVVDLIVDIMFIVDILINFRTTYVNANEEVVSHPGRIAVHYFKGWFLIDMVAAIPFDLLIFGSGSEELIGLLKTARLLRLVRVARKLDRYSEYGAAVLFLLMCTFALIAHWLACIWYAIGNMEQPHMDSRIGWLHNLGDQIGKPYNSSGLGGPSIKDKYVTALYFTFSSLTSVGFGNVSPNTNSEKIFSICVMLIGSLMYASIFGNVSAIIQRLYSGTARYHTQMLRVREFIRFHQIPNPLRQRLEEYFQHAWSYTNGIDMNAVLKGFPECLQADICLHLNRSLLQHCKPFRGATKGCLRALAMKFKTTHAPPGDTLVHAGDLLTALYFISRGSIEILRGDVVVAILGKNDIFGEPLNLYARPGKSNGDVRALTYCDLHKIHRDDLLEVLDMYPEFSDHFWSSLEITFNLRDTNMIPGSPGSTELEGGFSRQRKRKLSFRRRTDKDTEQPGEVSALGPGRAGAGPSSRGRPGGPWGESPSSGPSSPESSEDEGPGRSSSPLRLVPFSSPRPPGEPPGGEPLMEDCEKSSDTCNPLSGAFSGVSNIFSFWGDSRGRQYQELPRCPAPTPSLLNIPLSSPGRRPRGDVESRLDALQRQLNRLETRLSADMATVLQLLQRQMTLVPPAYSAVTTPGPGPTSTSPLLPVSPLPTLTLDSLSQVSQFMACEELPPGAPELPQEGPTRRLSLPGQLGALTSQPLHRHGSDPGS
On to `O=C(NCc1ccccc1)C1=C[C@@H](c2coc3ccccc3c2=O)C[C@@H](OCCCCO)O1`, for which the “hERG current change (%, negative = inhibition) at 10uM” value was -83.1%.

As to `COc1cccc(NC(=O)NCCc2ccc(Cl)cc2)c1`, the “hERG current change (%, negative = inhibition) at 10uM” value was 9.47%.

For `CN1CCc2c(sc3c2C(=O)NC(/C=C\c2ccccc2)N3)C1` (centres unmarked), the “hERG current change (%, negative = inhibition) at 10uM” value was -58.6%.

As to `Cn1c(-c2cccc(Br)c2)cnc1NCc1cccnc1`, the “hERG current change (%, negative = inhibition) at 10uM” value was -59.6%.

Turning to `Cc1ccc(C2=CC(c3ccccc3)n3ncnc3N2)cc1` (centres unmarked), the “hERG current change (%, negative = inhibition) at 10uM” value is -15.8%.

With `O=C(CN1C(=O)C2CCCCC2C1=O)N1CCN(c2ccc(F)cc2)CC1` (centres unmarked), the “hERG current change (%, negative = inhibition) at 10uM” value was -12.2%.

With `COc1cc(/C=N/Nc2nc(=O)[nH]nc2C)cc(OC)c1O`, the “hERG current change (%, negative = inhibition) at 10uM” value was 11.7%.

As for `CN(CC(=O)Nc1ccc(Cl)c(S(=O)(=O)N2CCOCC2)c1)C(=O)c1cccs1`, the “hERG current change (%, negative = inhibition) at 10uM” value was found to be -44.2%.

`OC(COC1CCCCC1)CN1CCN(c2ccccc2)CC1` (centres unmarked): the “hERG current change (%, negative = inhibition) at 10uM” value is on record as -29.8%.

Regarding `COc1cc2c(cc1OC)C(c1cccs1)N(C(=O)c1cccnc1)CC2` (centres unmarked), the “hERG current change (%, negative = inhibition) at 10uM” value is recorded as -54.9%.

`CC(=O)c1cc(CN2CCN(C3CCN(C(C)C)CC3)C(CCO)C2)cs1` (centres unmarked): the “hERG current change (%, negative = inhibition) at 10uM” value was -3.56%.

In the case of `Cc1ccc(C(=O)N2CCN(c3ncccn3)CC2)o1`, the “hERG current change (%, negative = inhibition) at 10uM” value is recorded as 13.4%.

Regarding `COCCN1CCN(Cc2cn[nH]c2-c2cc3ccccc3o2)CC1`, the “hERG current change (%, negative = inhibition) at 10uM” value is reported as -6.62%.

`CC1CCC(C(C)C)C(OCC(O)CN2CCN(Cc3ccccc3)CC2)C1.Cl` (centres unmarked): the “hERG current change (%, negative = inhibition) at 10uM” value is given as -66.5%.

For the compound `O=C(NCCCn1ccnc1)C1CCCN(S(=O)(=O)c2ccc(F)cc2)C1` (centres unmarked), the “hERG current change (%, negative = inhibition) at 10uM” value is reported as 10.7%.

As to `CCSc1nc2ccccc2c(=O)n1CCc1ccc(OC)c(OC)c1`, the “hERG current change (%, negative = inhibition) at 10uM” value is 14.9%.

With `COc1ccc(-c2cc3nc(C)c(CCC(=O)N4CCN(c5ccccn5)CC4)c(C)n3n2)c(OC)c1`, the “hERG current change (%, negative = inhibition) at 10uM” value is -36%.

Turning to `Cc1sc2ncnc(NC3CCN(Cc4ccccc4)CC3)c2c1C`, the “hERG current change (%, negative = inhibition) at 10uM” value was -79.6%.

For `O=C(CCC1CCCCC1)N1CCN(Cc2ccc3c(c2)OCO3)CC1`, the “hERG current change (%, negative = inhibition) at 10uM” value was -67.2%.

For the compound `CCCCn1c(CCNC(=O)CC)nc2ccccc21`, the “hERG current change (%, negative = inhibition) at 10uM” value was -11.2%.

For the compound `O=C(O)c1ccc(Cl)c2c1C1C=CCC1C(c1ccccn1)N2` (centres unmarked), the “hERG current change (%, negative = inhibition) at 10uM” value is 7.76%.

For `O=C(CSc1nnc(-c2ccc(Cl)cc2)n1-c1ccc(Cl)cc1)N/N=C/c1ccco1`, the “hERG current change (%, negative = inhibition) at 10uM” value is -41.7%.

Turning to `O=C(NCC(=O)N1CCN(S(=O)(=O)c2ccccc2F)CC1)c1ccc2ccccc2c1`, the “hERG current change (%, negative = inhibition) at 10uM” value is -12.2%.

As for `CCOC(=O)C1(CC2CC2)CCN(Cc2cc(Cl)c(O)c(OC)c2)CC1`, the “hERG current change (%, negative = inhibition) at 10uM” value is -57.1%.

As to `Cc1cccc(C)c1NC(=O)CN(C)C(=O)CCc1nc2sc3c(c2c(=O)[nH]1)CCCC3`, the “hERG current change (%, negative = inhibition) at 10uM” value is 5.53%.

`CC1CCC(C(=O)c2c(O)c3ccccc3oc2=O)CC1` (centres unmarked): the “hERG current change (%, negative = inhibition) at 10uM” value was determined as 15.9%.

Take `Oc1ccc(/C=N/NP(=S)(c2ccccc2)c2ccccc2)cc1`: the “hERG current change (%, negative = inhibition) at 10uM” value turned out to be -3.89%.

Turning to `O=C1O/C(=C/c2ccccc2)c2ccccc21`, the “hERG current change (%, negative = inhibition) at 10uM” value is -3.12%.

Regarding `O=C(CN1C(=O)C(c2ccc(F)cc2)=NC12CCCC2)Nc1ccc(F)cc1`, the “hERG current change (%, negative = inhibition) at 10uM” value is given as -5.39%.

As to `CC(C)(C)C(=O)c1cn(Cc2ccccc2)c2ccccc12`, the “hERG current change (%, negative = inhibition) at 10uM” value amounted to -4.12%.

For `Cn1nc(C(=O)N2CCN(c3ccccc3F)CC2)c2c1-c1ccccc1S(=O)(=O)C2`, the “hERG current change (%, negative = inhibition) at 10uM” value is given as -21.2%.

On to `CC(C)(C)NC(=O)C(c1ccc(F)cc1)N(Cc1ccccc1Cl)C(=O)c1ccn[nH]1` (centres unmarked), for which the “hERG current change (%, negative = inhibition) at 10uM” value is 25.6%.

Regarding `O=C(c1ccc(Oc2cc(Cl)cc(Cl)c2)o1)N1CCCCC1`, the “hERG current change (%, negative = inhibition) at 10uM” value came to -7.03%.

In the case of `O=C(Cn1cnc2cc([N+](=O)[O-])ccc2c1=O)Nc1cccc2ccccc12`, the “hERG current change (%, negative = inhibition) at 10uM” value amounted to -5.73%.

`COc1ccccc1-c1nnc2n1N=C(c1ccc(O)c(O)c1)CS2`: the “hERG current change (%, negative = inhibition) at 10uM” value is -0.453%.

Regarding `Cc1cccn2c(=O)c3cc(C(=O)NC4CCS(=O)(=O)C4)n(Cc4ccccc4)c3nc12` (centres unmarked), the “hERG current change (%, negative = inhibition) at 10uM” value is reported as -4.36%.

Turning to `O=C(CCN1C(=O)COc2ccccc21)NCCN1CCN(c2cccc(Cl)c2)CC1`, the “hERG current change (%, negative = inhibition) at 10uM” value was -56.5%.

As for `CCOc1ccc(N/C(N)=N/c2nc(C)cc(C)n2)cc1`, the “hERG current change (%, negative = inhibition) at 10uM” value worked out at -46.5%.

For the compound `O=C1CC(c2ccccc2)CC(=O)C1CS(=O)(=O)c1ccccc1` (centres unmarked), the “hERG current change (%, negative = inhibition) at 10uM” value is recorded as 18.1%.

For `COc1ccc(NC(=O)c2sc3ncnc(N4CCN(c5ccccn5)CC4)c3c2C)cc1Cl`, the “hERG current change (%, negative = inhibition) at 10uM” value is listed as -23%.

With `CCOC(=O)c1cnc2c(C(=O)OC)cccc2c1NCCN1CCOCC1`, the “hERG current change (%, negative = inhibition) at 10uM” value is recorded as -70%.

For `CCOC(=O)c1snc(C(=O)NC2CCCCC2)c1N`, the “hERG current change (%, negative = inhibition) at 10uM” value is on record as -6.13%.

Take `CCn1cc(C(=O)N2CCOCC2)c(=O)c2cc(S(=O)(=O)N(C)C3CCCCC3)ccc21`: the “hERG current change (%, negative = inhibition) at 10uM” value is given as 0.899%.

As for `CNC(=O)c1c(NC(=O)c2ccc(S(=O)(=O)N3CC(C)OC(C)C3)cc2)sc2c1CCN(C(C)C)C2` (centres unmarked), the “hERG current change (%, negative = inhibition) at 10uM” value stood at -26.9%.

The values are drawn from paper PMC4336329 (PLoS ONE, 2015).
